Reference: PubChem BioAssay (Tox21)
The source made the active and inactive calls. Unless noted, the call rests on the fitted dose curve; in most records, active means well fitted curve in the direction sought with a large enough effect in the repeat runs; inconclusive means weak or mixed curves; inactive means no such curve, though single readings can be large; an effect the other way counts as inactive or inconclusive.

Experiments:
[1] = qHTS assay for small molecule agonists of the p53 signaling pathway (AID 651631; calls by dose curve; further: nearly all actives have a fitted effect of over 15% in size; further: potency means the concentration at half of the fitted maximal effect)
How it was run: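 Fluorescence intensity from cleaved LiveBLAzer B/G substrate (2 h, room temperature) served as the signal. Beforehand, HCT-116 reporter cells bearing p53 response elements were treated 16 h at 37 °C with DMSO-dissolved compounds.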

[2] = qHTS assay for small molecules that induce genotoxicity in human embryonic kidney cells expressing luciferase-tagged ATAD5 (AID 651632); further: nearly all actives have a fitted effect of over 15% in size
How it was run: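 HEK293T cells carrying a luciferase reporter tagged to ATAD5 were exposed to compound or DMSO vehicle for 16 hr at 37C, 5% CO2. Amplite was added, and after 30 min at room temperature luciferase activity was read as a marker of ATAD5 induction.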

[3] = qHTS assay for small molecule agonists of the p53 signaling pathway - cell viability (AID 651633; calls by dose curve; further: nearly all actives have a fitted effect of over 30% in size; further: potency means the concentration at half of the fitted maximal effect)
How it was run: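 p53RE-bla cells were treated with compound for 16 hours at 37 C. Cytotoxicity was then measured as CellTiter-Glo luminescence after 30 min at room temperature.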

[4] = qHTS assay for small molecules that induce genotoxicity in human embryonic kidney cells expressing luciferase-tagged ATAD5 - cell viability (AID 651634; calls by dose curve; further: nearly all actives have a fitted effect of over 25% in size; further: potency means the concentration at half of the fitted maximal effect)
How it was run: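 HEK293T cells expressing luciferase-tagged ATAD5 were exposed to compound or DMSO for 15.5 hr at 37C, 5% CO2. Viability was then read as live-cell protease activity by CellTiter-Fluor fluorescence after 30 min at 37C.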

[5] = qHTS assay for small molecule disruptors of the mitochondrial membrane potential - cell viability (AID 720634; calls by dose curve; further: nearly all actives have a fitted effect of over 20% in size; further: potency means the concentration at half of the fitted maximal effect)
How it was run: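 HepG2 cells seeded overnight at 37 C, then exposed to compound or DMSO for 1 hr at 37 C, 5% CO2. m-MPI dye added, then CellTiter-Glo for 30 min at room temperature; viability read as ATP luminescence.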

[6] = qHTS assay to test for compound auto fluorescence at 590 nm (red) in HepG2 cells (AID 720674)
How it was run: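 Fluorescence at 590 nm emission following 540 nm excitation was recorded from HepG2 wells one hour after compound transfer, with DMSO-only wells as vehicle and Rose Bengal sodium equivalency as the scale.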

[7] = qHTS assay to test for compound auto fluorescence at 535 nm (green) in HepG2 cells (AID 720675)
[8] = qHTS assay to test for compound auto fluorescence at 460 nm (blue) in HEK293 cells (AID 720678)
How it was run: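 After cell attachment (4-5 hr, 37C), compounds were pinned onto HEK293 monolayers in 10% dialyzed FBS medium. The blue channel (405/460 nm) was read following overnight culture. Equivalency was calculated against triamterene.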

[9] = qHTS assay to test for compound auto fluorescence at 590 nm (red) in HEK293 cells (AID 720679)
How it was run: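 Plates of HEK293 cells (10% dialyzed FBS) are treated with 23 nL compound or DMSO vehicle after a 4-5 hr attachment period, incubated overnight at 37C, and read for red fluorescence at 540/590nm.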

[10] = qHTS assay to test for compound auto fluorescence at 535 nm (green) in HEK293 cells (AID 720680)
[11] = qHTS assay to test for compound auto fluorescence at 460 nm (blue) in HEK293 cell free culture (AID 720681)
How it was run: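 Compounds were added to cell-free DMEM with 10% FBS and fluorescence read directly. The blue channel used 405 nm excitation and 460 nm emission, with triamterene as the reference fluorophore.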

[12] = qHTS assay to test for compound auto fluorescence at 535 nm (green) in HEK293 cell free culture (AID 720682)
How it was run: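 Intrinsic compound fluorescence is measured in culture medium containing 10% FBS, with excitation at 485 nm and detection at 535 nm, referenced to fluorescein.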

[13] = qHTS assay to test for compound auto fluorescence at 590 nm (red) in HEK293 cell free culture (AID 720683)
How it was run: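 Cell-free wells of DMEM with 10% FBS received compound, and intrinsic fluorescence was read at excitation/emission 540/590 nm. Values expressed as equivalence to Rose Bengal sodium.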

[14] = qHTS assay to test for compound auto fluorescence at 590 nm (red) in HepG2 cell free culture (AID 720684)
How it was run: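 Compounds are added to culture medium (MEM, 10% FBS) lacking cells, then fluorescence is read at excitation 540 nm, emission 590 nm, with Rose Bengal sodium as the equivalency standard.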

[15] = qHTS assay to test for compound auto fluorescence at 460 nm (blue) in HepG2 cell free culture (AID 720685)
How it was run: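 Compound (23 nL) or DMSO pinned into cell-free MEM with 10% FBS; blue fluorescence read at 405/460 nm excitation/emission, expressed as auto-fluorescence equivalency to triamterene.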

[16] = qHTS assay to test for compound auto fluorescence at 535 nm (green) in HepG2 cell free culture (AID 720686)
[17] = qHTS assay to test for compound auto fluorescence at 460 nm (blue) in HepG2 cells (AID 720687)
How it was run: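 HepG2 cells in MEM with 10% FBS, attached overnight at 37 C, were exposed to compound or DMSO for 1 hr at 37 C, 5% CO2. Blue fluorescence was read at 405/460 nm, with triamterene as reference fluorophore.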

[18] = qHTS assay for small molecule disruptors of the mitochondrial membrane potential (AID 720635); further: potency means the concentration at half of the fitted maximal effect
How it was run: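 HepG2 cells exposed to compound 1 hr at 37C, then Mito-MPS dye 30 min. Ratio read of aggregate (540/590 nm) versus monomer (490/535 nm) fluorescence.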

[19] = target: Glucocorticoid receptor (Homo sapiens) (UniProt P04150); assay: qHTS assay to identify small molecule agonists of the glucocorticoid receptor (GR) signaling pathway (AID 720691; active means well fitted activation curve with a large enough effect in the signal ratio in the repeat runs, not every such curve was filed as active; inconclusive means weak or mixed curves, or effect the other way; inactive means no such curve, though single readings can be large or run the other way; the % refers to the signal ratio; further: potency means the concentration at half of the fitted maximal effect); conditions: GR-bla HeLa, beta-lactamase reporter ratio, 18 h; activation: at 62.4 µM (top of the series)
How it was run: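 GR-bla HeLa cells (beta-lactamase reporter under glucocorticoid response element) were plated 4 h at 37 C/5% CO2, given compounds in DMSO, and incubated 18 h at 37 C. LiveBLAzer B/G FRET substrate was added for 2 h at room temperature, then fluorescence intensity read.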

[20] = target: Glucocorticoid receptor (Homo sapiens) (UniProt P04150); assay: qHTS assay to identify small molecule antagonists of the glucocorticoid receptor (GR) signaling pathway (AID 720692; active means well fitted inhibition curve with a large enough effect in the signal ratio in the repeat runs, not every such curve was filed as active; inconclusive means weak or mixed curves, or effect the other way; inactive means no such curve, though single readings can be large or run the other way; the % refers to the signal ratio; further: potency means the concentration at half of the fitted maximal effect)
How it was run: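 GR-bla HeLa cells (beta-lactamase reporter under glucocorticoid response element) were pre-plated 4 h at 37 C, treated with compounds plus 5 nM dexamethasone (final) for 18 h, then read by LiveBLAzer B/G FRET fluorescence after 2 h.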

Measured: Potency

Glucocorticoid receptor (Homo sapiens), sequence (P04150 whole entry, looked up): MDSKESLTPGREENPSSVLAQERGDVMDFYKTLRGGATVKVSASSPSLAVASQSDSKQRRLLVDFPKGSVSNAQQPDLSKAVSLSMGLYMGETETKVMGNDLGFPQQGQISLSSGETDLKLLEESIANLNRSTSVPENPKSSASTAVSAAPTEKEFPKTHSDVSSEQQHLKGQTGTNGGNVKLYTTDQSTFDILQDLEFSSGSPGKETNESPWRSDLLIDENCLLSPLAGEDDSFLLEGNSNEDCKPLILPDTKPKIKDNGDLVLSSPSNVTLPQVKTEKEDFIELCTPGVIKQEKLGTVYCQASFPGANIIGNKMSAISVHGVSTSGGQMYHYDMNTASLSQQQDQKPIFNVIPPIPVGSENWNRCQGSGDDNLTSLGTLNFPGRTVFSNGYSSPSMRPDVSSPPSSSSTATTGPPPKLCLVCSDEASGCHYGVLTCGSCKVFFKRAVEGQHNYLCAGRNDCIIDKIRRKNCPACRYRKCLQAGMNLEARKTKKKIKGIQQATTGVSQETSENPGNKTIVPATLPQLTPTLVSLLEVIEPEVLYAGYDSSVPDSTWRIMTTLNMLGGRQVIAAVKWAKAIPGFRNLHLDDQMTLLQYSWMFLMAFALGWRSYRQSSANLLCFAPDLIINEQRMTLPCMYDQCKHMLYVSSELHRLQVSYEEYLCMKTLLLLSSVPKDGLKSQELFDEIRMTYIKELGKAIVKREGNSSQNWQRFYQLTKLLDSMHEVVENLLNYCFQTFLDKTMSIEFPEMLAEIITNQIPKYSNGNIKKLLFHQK

CCCCCCCCn1sc(Cl)c(Cl)c1=O
active: [1] 17.2 µM | [3] 30.6 µM | [4] 19.3 µM | [5] 27.3 µM
inactive: [2] | [6] | [7] | [8] | [9] | [10] | [11] | [12] | [13] | [14] | [15] | [16] | [17]

CN1CCN(CCC(=O)N2c3ccccc3Sc3ccc(C(F)(F)F)cc32)CC1
inactive: [1] | [2] | [3] | [4] | [5] | [6] | [8] | [9] | [10] | [11] | [12] | [13] | [14] | [15] | [16] | [17]

CN(C)c1ccc(C2(c3ccc(N(C)C)cc3)OC(=O)c3cc(N(C)C)ccc32)cc1
active: [1] 60.9 µM | [18] 21.6 µM | [19] 4.35 µM [inconclusive]
inactive: [2] | [3] | [4] | [6] | [8] | [9] | [10] | [11] | [12] | [13] | [14] | [15] | [16] | [17]

O=C(O)c1ccc(Cl)c(Cl)c1
inactive: [1] | [2] | [3] | [4] | [5] | [6] | [7] | [8] | [9] | [10] | [11] | [12] | [13] | [14] | [15] | [16] | [17]

COc1cc(-c2ccc(N=C=O)c(OC)c2)ccc1N=C=O
inactive: [1] | [2] | [3] | [4] | [5] | [6] | [7] | [8] | [9] | [10] | [11] | [12] | [13] | [14] | [15] | [17]

CCN(C(=O)c1cc(C)cc(OC[C@H](C)Nc2ccncc2)c1)C(C)C
inactive: [1] | [2] | [3] | [4] | [5] | [6] | [7] | [8] | [9] | [10] | [11] | [12] | [13] | [14] | [15] | [16] | [17] | [20]

CC(=O)OCC(C)OC(C)=O (stereo unspecified)
inactive: [1] | [2] | [3] | [4] | [6] | [7] | [8] | [9] | [10] | [11] | [12] | [13] | [14] | [15] | [16] | [17]

O=C1c2ccccc2Cc2ccccc21
active: [18] 12.3 µM
inactive: [1] | [2] | [3] | [4] | [5] | [6] | [8] | [10] | [11] | [12] | [13] | [14] | [15] | [16] | [17]

O=C(NOCC1CC1)c1ccc(F)c(F)c1Nc1ccc(I)cc1Cl
active: [1] 11.9 µM | [3] 23.7 µM | [18] 8.41 µM | [20] 10.7 µM
inactive: [2] | [4] | [6] | [7] | [8] | [9] | [10] | [11] | [12] | [13] | [14] | [15] | [16] | [17]

O=C(Nc1ccc(Oc2ccc(Cl)cc2)c(Cl)c1)c1cc(I)cc(I)c1O
active: [1] 10.6 µM | [3] 4.22 µM | [18] 2.37 µM
inactive: [2] | [4] | [5] | [6] | [7] | [8] | [9] | [10] | [11] | [12] | [13] | [14] | [15] | [16]

Clc1ccc2nsnc2c1NC1=NCCN1
inactive: [1] | [2] | [3] | [4] | [5] | [18] | [6] | [7] | [8] | [9] | [10] | [11] | [12] | [13] | [14] | [15] | [16] | [17] | [20]

CNC(=O)c1ccccc1
inactive: [1] | [2] | [3] | [4] | [5] | [18] | [6] | [7] | [8] | [9] | [10] | [11] | [12] | [13] | [14] | [15] | [16] | [17] | [19]
